The values that follow come from ChEMBL document CHEMBL3988442, “University of Dundee, Small-Polar-MMV Screening Library” (2021).

Holding throughout (parameters): scale not given: direction of the effect not stated beside the values
In test [1] the target is Protein translocase subunit SecA (Escherichia coli (strain K12)) (UniProt P10408). Description: Assay to Identify E. coli SecA ATPase Inhibitors. The format is functional. The settings on record: 30 µM.
The target in test [2] is T1, Ubiquitin-activating enzyme e1, putative (Leishmania donovani (strain BPK282A1)) (UniProt E9BSI1).
T1 sequence (whole entry): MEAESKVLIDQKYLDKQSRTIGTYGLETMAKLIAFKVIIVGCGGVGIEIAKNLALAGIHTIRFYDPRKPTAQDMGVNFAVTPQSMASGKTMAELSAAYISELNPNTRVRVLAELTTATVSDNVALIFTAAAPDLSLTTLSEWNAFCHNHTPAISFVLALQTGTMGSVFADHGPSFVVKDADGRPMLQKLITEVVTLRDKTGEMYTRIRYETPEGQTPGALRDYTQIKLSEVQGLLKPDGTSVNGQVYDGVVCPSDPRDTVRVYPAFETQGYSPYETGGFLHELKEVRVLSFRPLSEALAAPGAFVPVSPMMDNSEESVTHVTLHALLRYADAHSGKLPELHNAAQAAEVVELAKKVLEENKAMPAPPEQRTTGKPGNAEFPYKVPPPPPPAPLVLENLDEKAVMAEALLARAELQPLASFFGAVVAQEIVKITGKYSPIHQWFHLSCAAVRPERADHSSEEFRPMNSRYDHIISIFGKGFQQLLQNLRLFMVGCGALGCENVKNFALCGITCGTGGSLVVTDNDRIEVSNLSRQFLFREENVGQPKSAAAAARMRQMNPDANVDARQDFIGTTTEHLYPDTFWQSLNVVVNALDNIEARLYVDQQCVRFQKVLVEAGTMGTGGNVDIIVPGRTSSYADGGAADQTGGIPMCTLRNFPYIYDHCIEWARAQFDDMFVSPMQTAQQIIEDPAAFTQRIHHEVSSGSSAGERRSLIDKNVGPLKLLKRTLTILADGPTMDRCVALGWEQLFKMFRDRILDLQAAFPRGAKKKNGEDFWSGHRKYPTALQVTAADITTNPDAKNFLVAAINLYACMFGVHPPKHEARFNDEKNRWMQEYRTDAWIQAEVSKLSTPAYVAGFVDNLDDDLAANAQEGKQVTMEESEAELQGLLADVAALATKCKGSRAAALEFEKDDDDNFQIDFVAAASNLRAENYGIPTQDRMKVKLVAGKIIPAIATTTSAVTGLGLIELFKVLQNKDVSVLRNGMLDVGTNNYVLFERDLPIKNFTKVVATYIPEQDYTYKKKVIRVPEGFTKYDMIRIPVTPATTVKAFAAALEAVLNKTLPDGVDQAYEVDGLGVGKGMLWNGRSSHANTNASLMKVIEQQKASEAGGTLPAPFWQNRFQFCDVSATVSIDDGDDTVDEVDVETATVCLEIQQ
Kind of test: Leishmania donovani Ubiquitin Activating Enzyme (LdE1). The settings on record: 30 µM. The format is functional.

Test [3] has as its target AMP-activated protein kinase, AMPK (Homo sapiens) (UniProt P54646+O43741+P54619+Q9UGJ0+Q9Y478+Q13131+Q9UGI9). Description: AMP-dependent Kinase enzyme assay. An in vitro enzyme assay that detects ADP turnover that is directly proportional to AMPK activity. This uses naive AMPK that is activated during the assay with MK-8722. The format is functional. The settings on record: 30 µM.

For test [4], the target named is Sialic acid-binding Ig-like lectin 9 (Homo sapiens) (UniProt Q9Y336). Description: Hs-Siglec9 ALPHAscreen SOP 20170721. As to conditions: 10 µM. For orientation: In Alpha technology, singlet oxygen from a donor bead excites a nearby acceptor bead.
The next test deals with Trypanosoma cruzi. Kind of test: Trypanosoma cruzi phosphomannomutase and mannose-1-phosphate guanylyltransferase assay. Type of test: functional. As to conditions: 10 µM.
The target of test [5] is T2, Arginase-2, mitochondrial (Homo sapiens) (UniProt P78540).
T2 sequence (whole entry): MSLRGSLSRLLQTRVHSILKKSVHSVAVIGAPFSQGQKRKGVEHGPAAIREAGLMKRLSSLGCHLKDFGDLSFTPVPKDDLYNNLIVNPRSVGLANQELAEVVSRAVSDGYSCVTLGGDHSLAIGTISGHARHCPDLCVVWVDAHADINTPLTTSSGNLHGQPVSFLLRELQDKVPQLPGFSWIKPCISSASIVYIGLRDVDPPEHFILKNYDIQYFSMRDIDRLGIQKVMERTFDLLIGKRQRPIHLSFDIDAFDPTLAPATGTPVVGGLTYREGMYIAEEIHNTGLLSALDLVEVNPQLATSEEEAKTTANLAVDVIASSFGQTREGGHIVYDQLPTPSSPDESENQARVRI
Description: in vitro enzyme assay to detect the production of urea directly proportional to the activity of Arginase II. Note: in the data most compounds retested in dose-response had high values. The format is functional. As to conditions: 33.3 µM.

For test [6], the target named is T3, Proteasome subunit beta (Trypanosoma cruzi) (UniProt O96673).
T3 sequence (whole entry): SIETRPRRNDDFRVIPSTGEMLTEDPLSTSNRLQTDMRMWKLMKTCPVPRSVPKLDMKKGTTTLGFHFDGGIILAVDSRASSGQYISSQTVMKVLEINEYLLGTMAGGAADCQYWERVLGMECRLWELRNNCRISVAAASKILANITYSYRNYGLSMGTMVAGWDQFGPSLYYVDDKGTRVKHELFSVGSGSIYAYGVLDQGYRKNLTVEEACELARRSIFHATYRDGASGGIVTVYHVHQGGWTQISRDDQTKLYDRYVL
Kind of test: Trypanosoma cruzi proteasome chymotrypsin-like activity (TcProtChymo) assay. Note: in the data most compounds retested in dose-response had high values. As to conditions: 9.37 µM. The format is functional.

For a further test, the species on record is Homo sapiens. Kind of test: To identify inhibition of the IFN signalling (Jak-Stat) pathway via expression of an eGFP reporter gene under the control of an IFN-stimulated response element (ISRE) containing MxA promoter. Type of test: functional. As to conditions: 30 µM. Background: Reporter assays use an easily measured gene product as a stand-in for the process of interest.

Test [7] addresses T4, Tyrosyl-tRNA synthetase, putative (Trypanosoma cruzi (strain CL Brener)) (UniProt Q4DSP6).
T4 sequence (whole entry): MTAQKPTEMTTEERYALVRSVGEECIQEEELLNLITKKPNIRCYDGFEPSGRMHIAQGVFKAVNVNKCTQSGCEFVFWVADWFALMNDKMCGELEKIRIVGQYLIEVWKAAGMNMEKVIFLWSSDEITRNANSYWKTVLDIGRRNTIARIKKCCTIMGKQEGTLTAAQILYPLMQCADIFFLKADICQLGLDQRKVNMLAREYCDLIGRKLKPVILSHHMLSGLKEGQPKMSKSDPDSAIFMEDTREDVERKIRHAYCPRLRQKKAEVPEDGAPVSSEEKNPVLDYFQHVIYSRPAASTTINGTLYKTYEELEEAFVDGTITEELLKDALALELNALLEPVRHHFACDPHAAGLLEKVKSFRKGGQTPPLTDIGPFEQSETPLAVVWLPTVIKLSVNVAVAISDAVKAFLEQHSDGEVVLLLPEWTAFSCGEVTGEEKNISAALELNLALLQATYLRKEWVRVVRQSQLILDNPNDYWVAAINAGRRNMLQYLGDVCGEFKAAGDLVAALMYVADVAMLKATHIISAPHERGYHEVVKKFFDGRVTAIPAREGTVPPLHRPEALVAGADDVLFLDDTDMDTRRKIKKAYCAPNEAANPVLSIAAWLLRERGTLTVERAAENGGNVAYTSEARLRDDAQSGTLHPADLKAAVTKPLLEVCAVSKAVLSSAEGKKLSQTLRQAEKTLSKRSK
Description: Trypanosoma cruzi tyrosyl tRNA synthetase (TcYRS) _High Tyrosine SOP. Note: in the data most compounds retested in dose-response had high values. Type of test: functional. As to conditions: 30 µM.

The target in test [8] is T4, Tyrosyl-tRNA synthetase, putative (Trypanosoma cruzi (strain CL Brener)). Kind of test: Trypanosoma cruzi tyrosyl tRNA synthetase (TcYRS) SOP. The format is functional. The settings on record: 30 µM.
Test [9] concerns the target Chromo domain-containing protein 1 (Saccharomyces cerevisiae (strain ATCC 204508 / S288c) (Baker's yeast)) (UniProt P32657). Kind of test: ScCHD-1 Enzyme Inhibition Assay. Note: in the data most compounds retested in dose-response had high values. As to conditions: 30 µM. Type of test: functional.

For some of these results: Measured potencies and affinities stand elsewhere.

Sequence of Chromo domain-containing protein 1 (Saccharomyces cerevisiae (strain ATCC 204508 / S288c) (Baker's yeast)) (P32657 whole entry, the tested form may be a part): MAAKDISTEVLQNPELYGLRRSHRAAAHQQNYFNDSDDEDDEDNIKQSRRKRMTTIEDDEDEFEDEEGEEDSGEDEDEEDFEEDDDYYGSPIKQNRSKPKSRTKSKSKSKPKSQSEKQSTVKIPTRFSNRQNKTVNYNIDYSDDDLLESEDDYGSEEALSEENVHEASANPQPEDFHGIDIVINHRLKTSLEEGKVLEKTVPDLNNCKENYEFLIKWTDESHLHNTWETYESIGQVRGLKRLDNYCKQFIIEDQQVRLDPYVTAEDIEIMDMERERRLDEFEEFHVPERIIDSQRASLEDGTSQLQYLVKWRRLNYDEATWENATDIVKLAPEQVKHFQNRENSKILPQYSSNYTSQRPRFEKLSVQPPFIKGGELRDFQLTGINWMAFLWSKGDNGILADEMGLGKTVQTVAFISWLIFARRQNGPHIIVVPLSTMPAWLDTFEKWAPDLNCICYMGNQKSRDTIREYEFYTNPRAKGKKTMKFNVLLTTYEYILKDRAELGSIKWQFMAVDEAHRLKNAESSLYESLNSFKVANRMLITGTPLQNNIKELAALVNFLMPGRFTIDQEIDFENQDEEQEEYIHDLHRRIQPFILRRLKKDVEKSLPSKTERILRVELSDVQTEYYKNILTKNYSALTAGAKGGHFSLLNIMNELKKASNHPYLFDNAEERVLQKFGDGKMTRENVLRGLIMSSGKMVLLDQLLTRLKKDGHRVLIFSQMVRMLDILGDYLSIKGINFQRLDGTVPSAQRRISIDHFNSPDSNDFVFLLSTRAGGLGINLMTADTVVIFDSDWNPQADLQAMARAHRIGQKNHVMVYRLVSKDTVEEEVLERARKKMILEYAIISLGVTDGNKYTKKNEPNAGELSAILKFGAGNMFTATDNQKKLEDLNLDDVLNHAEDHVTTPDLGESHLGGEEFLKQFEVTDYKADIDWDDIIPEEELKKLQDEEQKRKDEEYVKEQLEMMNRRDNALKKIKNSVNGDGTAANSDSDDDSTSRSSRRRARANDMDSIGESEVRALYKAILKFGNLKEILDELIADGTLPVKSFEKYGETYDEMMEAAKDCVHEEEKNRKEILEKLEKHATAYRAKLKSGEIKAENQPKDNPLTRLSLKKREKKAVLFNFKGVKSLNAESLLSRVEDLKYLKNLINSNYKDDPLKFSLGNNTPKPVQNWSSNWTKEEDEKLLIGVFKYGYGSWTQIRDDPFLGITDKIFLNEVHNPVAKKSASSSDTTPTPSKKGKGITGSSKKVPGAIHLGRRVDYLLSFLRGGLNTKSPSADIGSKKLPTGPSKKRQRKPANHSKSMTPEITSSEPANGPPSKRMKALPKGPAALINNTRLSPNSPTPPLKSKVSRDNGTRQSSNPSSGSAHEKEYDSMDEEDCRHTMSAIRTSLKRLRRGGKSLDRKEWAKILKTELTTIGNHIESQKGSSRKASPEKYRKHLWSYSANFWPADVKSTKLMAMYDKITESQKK
Sequence of Protein translocase subunit SecA (Escherichia coli (strain K12)) (P10408 whole entry): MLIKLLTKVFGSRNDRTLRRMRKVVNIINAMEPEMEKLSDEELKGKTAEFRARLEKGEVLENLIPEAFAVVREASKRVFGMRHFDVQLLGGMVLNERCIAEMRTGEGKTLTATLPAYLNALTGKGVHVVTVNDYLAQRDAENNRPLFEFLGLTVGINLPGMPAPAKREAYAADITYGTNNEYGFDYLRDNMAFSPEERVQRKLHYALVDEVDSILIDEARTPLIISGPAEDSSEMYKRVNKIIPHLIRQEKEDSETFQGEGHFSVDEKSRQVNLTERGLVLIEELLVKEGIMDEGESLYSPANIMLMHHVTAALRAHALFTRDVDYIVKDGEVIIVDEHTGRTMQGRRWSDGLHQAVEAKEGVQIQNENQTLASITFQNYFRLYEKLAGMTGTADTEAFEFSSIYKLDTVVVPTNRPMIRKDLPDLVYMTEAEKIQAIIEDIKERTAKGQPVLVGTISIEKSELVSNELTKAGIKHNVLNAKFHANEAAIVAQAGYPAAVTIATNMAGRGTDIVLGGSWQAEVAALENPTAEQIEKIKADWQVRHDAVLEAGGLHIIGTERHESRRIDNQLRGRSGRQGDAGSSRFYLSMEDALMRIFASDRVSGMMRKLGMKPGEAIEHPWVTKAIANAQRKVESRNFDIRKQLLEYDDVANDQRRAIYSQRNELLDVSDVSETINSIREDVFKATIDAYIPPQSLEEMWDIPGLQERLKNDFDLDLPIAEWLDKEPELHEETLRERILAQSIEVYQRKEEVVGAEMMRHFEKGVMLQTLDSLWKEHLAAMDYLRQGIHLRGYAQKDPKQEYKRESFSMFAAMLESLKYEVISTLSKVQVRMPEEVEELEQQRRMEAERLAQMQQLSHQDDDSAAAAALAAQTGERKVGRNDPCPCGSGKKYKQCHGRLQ
Sequence of Sialic acid-binding Ig-like lectin 9 (Homo sapiens) (Q9Y336 whole entry): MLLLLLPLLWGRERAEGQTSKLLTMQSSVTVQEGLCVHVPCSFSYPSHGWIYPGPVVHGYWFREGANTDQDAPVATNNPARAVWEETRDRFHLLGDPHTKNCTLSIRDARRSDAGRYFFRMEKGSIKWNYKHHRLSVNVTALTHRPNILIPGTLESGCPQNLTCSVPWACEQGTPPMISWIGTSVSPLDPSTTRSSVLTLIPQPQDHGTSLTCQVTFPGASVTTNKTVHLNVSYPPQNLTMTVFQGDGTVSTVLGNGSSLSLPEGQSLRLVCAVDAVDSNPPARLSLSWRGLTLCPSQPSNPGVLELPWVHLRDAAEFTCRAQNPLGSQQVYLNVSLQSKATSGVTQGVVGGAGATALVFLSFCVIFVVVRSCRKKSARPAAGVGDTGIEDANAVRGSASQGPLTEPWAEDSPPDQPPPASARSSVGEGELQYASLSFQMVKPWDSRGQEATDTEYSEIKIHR

For `COCC(O)CNC(=O)c1cnc(-c2ccccc2)nc1O` (stereo not drawn), the Percent Effect in test [1] was 2.38%; in test [2], 8.11%; in test [3], -5.21%; in test [4], 5.6%; with Trypanosoma cruzi, 3.28%; in test [5] it was -0.476%. Moreover, the Percent Effect in test [6] is 8.97%; in the test filed under Homo sapiens, 13.5%; in test [7], 8.99%; in test [8], 19.5%; in test [9], -0.825%.
With `O=C1CCc2cc(-c3csc(CCN4CCCC4=O)n3)ccc2N1`, the Percent Effect was -2.58% in test [1]; 20.8% in test [2]; 4.11% in test [3]; 2.39% in [4]; 0.936% in the test with Trypanosoma cruzi; -4.98% in test [5]. Also, the Percent Effect in [6] was 5.41%; in the test listed under Homo sapiens, 22.8%; in test [7] it was 15.5%; in [8], 19.5%; in [9], -7.82%.
As to `COc1ccc(OCC(=O)NC(C)c2ccc(F)cc2)c(C(=O)O)c1` (stereo not drawn), the Percent Effect in test [1] is -5.45%; in test [2] it was 5.41%; in test [3], 1.14%; in test [4], 2.91%; with Trypanosoma cruzi, 2.05%; in test [5] it was 5.21%. For the same compound, the Percent Effect is 0.944% in [6]; -0.568% in the test filed under Homo sapiens; 4.3% in [7]; 13.6% in test [8]; -5.02% in [9].
`CCc1nccn1C1CCCN(C(=O)Cc2cn3ccccc3n2)C1` (stereo not drawn): the Percent Effect in test [1] was -4.36%; in test [2] it was 8.86%; in test [3], -1.52%; in test [4], -5.05%; in the test with Trypanosoma cruzi, 3.18%; in test [5], -1.5%. The Percent Effect was 13.2% in [6]; 17.9% in the test listed under Homo sapiens; -1.04% in test [7]; 10.1% in test [8]; -29% in test [9].
Regarding `OC(COCc1ccc(Cl)cc1)CN1CCC(c2ccn[nH]2)CC1` (stereo not drawn), the Percent Effect in test [1] was -3.72%; in [2], 20.2%; in [3], -9.18%; in test [4], -2.48%; with Trypanosoma cruzi, 7.27%; in [5], -3.04%. Besides, the Percent Effect in test [6] is 3.03%; in the test listed under Homo sapiens it was -5.57%; in test [7], 5.42%; in test [8] it was 26.6%; in [9], -7.16%.
For `CC(C)C(=O)NCCCn1ncc2c(Cl)cccc21`, the Percent Effect was -4.7% in test [1]; 10.4% in test [2]; 1.13% in test [3]; 17.2% in [4]; 5.61% in the test with Trypanosoma cruzi; -8.28% in test [5]. Also, the Percent Effect in test [6] is 4.33%; in the test listed under Homo sapiens it was -1.52%; in test [7] it was 5.38%; in [8], 11.1%; in test [9], -3.62%.
Turning to `O=C1CCC2(CCN(Cc3nccs3)CC2)N1Cc1ccccc1`, the Percent Effect in test [1] is -0.659%; in [2], 5.33%; in [3] it was 5.45%; in [4], 1.02%; in the test on Trypanosoma cruzi, -5.91%; in test [5], 3.03%. In addition, the Percent Effect in test [6] was 10.8%; in the test filed under Homo sapiens, 5.84%; in test [7], 5.32%; in test [8], 11.5%; in test [9] it was -0.585%.
Take `CCCOc1cccc(CNC(=O)CN2CCN(C)CC2C)c1` (stereo not drawn): the Percent Effect in test [1] is -1.3%; in test [2], 13.5%; in test [3], -7.22%; in [4], 15%; with Trypanosoma cruzi, 1.02%; in test [5], -6.47%. Further, the Percent Effect in [6] was 1.98%; in the test filed under Homo sapiens it was 14.1%; in test [7] it was 3.96%; in test [8], 15.8%; in test [9], -9.26%.
